# NTMT1 inhibitor = blocks human N-terminal methyltransferase 1 activity | Q9BV86 | Potency, µM (top dose mostly 114 µM), inactives show at the highest dose activity change, negative = inhibition, hits mostly inhibitors | NTMT1 MTase-Glo SAH luminescence, purified enzyme | 59,000 compounds, 2.5% hits;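 note: potency is the fitted concentration of half-maximal effect; plate controls were DMSO vehicle for no effect and no enzyme for full effect; nearly all actives have a fitted effect of over 65% in size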
# Target sequence (Q9BV86 whole entry, looked up): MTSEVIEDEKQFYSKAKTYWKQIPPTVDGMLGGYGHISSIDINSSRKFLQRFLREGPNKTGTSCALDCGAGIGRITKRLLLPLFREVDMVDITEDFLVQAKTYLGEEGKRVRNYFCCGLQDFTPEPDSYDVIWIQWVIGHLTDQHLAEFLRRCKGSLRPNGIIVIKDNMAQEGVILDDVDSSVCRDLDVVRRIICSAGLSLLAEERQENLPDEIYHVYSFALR
# HTT prom inh = inhibitors of huntingtin promoter activity. HEK293 HTT promoter firefly luciferase reporter, 24 h. Potency, µM (series often up to 57.5 µM), without a hit: at the highest dose activity change, negative = inhibition, usual class: inhibitors. 48,000 compounds, 0.93% hits. AID 1508623; note: potency is the fitted concentration of half-maximal effect; nearly all actives have a fitted effect of over 50% in size
#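 Firefly luciferase signal from promoter-reporter HEK293 cells was scaled between vehicle (0%) and zero RLU (-100%). Compounds were tested at final concentrations of up to 57.5 uM over 24 h at 37 degrees C. PTC124 at 50 uM final served as control inhibitor.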
# HTT-AS act = HTT-AS promoter activation; HEK293 HTT-AS promoter firefly luciferase reporter, 24 h; response scale: percent change from vehicle, -100% = no light; Potency, µM (top dose mostly 57.5 µM), for inactives: at the highest dose activity change, positive = activation, usual class: activators; 48,000 compounds, 0.24% hits; note: potency is the fitted concentration of half-maximal effect; nearly all actives have a fitted effect of over 55% in size
#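 HEK293 Fluc reporter, 2,500 cells/well, 24 h pre-culture; cpds up to 57.5 uM final, 24 h 37 degrees C; Dual-Glo, 10 min RT; normalized vehicle = 0%, zero RLU = -100%.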
# CLK4 inh-1 = CLK4 kinase inhibition, SAR round 2 | recombinant Clk4, Kinase-Glo ATP luminescence, 4.5 h | 90 compounds, 90% hits | Potency, µM (doses to about 76.9 µM), for inactives: top-dose activity, negative = inhibition, most hits filed as inhibitors | AID 493204 | shares compounds with NTMT1 inhibitor
# CLK4 inh-2 = inhibitors of human CLK4 kinase, SAR round 2; shares compounds with NTMT1 inhibitor; Reaction Biology kinase assay, 10 uM ATP; 65 compounds, 100% hits; Potency, µM, usual class: inhibitors; calls by dose curve
# DYRK1A inh = DYRK1A kinase inhibition. Potency, µM, actives largely listed as inhibitors. Reaction Biology kinase assay, 10 uM ATP. shares compounds with NTMT1 inhibitor. 65 compounds, 90% hits;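 active = compounds that showed inhibition of Dyrk1a and received a fitted potency; inactive = compounds that showed no inhibition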
# CLK2 inh = blocks human CLK2 kinase in radiometric assay | Reaction Biology kinase assay, 10 uM ATP | shares compounds with NTMT1 inhibitor | Potency, µM, actives largely listed as inhibitors | 65 compounds, 90% hits;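 active = compound that inhibits Clk2 kinase in the dose series, with an IC50 potency reported; inactive = no inhibition seen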
# CLK3 RBC = inhibitors of human CLK3 kinase | shares compounds with NTMT1 inhibitor | recombinant CLK3 kinase assay, 10 uM ATP | Potency, µM, most hits filed as inhibitors | 65 compounds, 40% hits | AID 504428;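 active = compounds that inhibited Clk3 enough in the ten-dose series to give a half-maximal potency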
# DYRK1B RBC = DYRK1B kinase inhibition; shares compounds with NTMT1 inhibitor; Recombinant Dyrk1b kinase assay, 10 uM ATP; Potency, µM, actives largely listed as inhibitors; 65 compounds, 80% hits; AID 504429;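 active = compounds whose dose response shows an inhibitor phenotype against the kinase Dyrk1b; inactive = compounds showing no inhibitor phenotype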
# CLK1 RBC = CLK1 kinase inhibition | shares compounds with NTMT1 inhibitor | recombinant Clk1 kinase assay, 10 uM ATP | Potency, µM, hits mostly inhibitors | 65 compounds, 90% hits;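 active = compounds that block the splicing kinase Clk1 enough to give a fitted half-inhibition concentration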
# Sfp qHTS opt = Sfp PPTase inhibition, chemistry optimization; shares compounds with NTMT1 inhibitor; purified Sfp PPTase enzyme activity, qHTS; Potency, µM (series often up to 114 µM), for the others: top-dose activity change, negative = inhibition, actives largely listed as inhibitors; 230 compounds, 78% hits
# Bsub HM489 growth = Sfp PPTase inhibitors: growth inhibition of B. subtilis HM489 | shares compounds with NTMT1 inhibitor | B. subtilis HM489 (acpS-) growth, BacTiter-Glo, 5 h | Potency, µM (titrated, usually from 114 µM), for inactives: at the highest dose activity change, negative = inhibition, usual class: inhibitors | 220 compounds, 50% hits
# Sfp PPTase gel = inhibitors of Bacillus subtilis Sfp PPTase, gel-based followup; Potency, µM (top dose mostly 250 µM), for the others: at the highest dose activity change, negative = inhibition, hits mostly inhibitors; purified Sfp PPTase, gel-based product detection; AID 540355; 220 compounds, 54% hits; shares compounds with NTMT1 inhibitor
# Sfp inh gel = confirmation of Bacillus subtilis Sfp PPTase inhibitors; shares compounds with NTMT1 inhibitor; purified Sfp PPTase, gel-based product detection; Potency, µM (series often up to 250 µM), for the others: at the top dose activity change, negative = inhibition, most hits filed as inhibitors; 45 compounds, 90% hits; AID 602362
# Sfp SAR2 = inhibitors of Bacillus subtilis Sfp PPTase, SAR round 2 | Potency, µM (titrated, usually from 57.1 µM), inactives show top-dose activity change, negative = inhibition, actives largely listed as inhibitors | purified Sfp enzyme, PPTase activity, qHTS | 230 compounds, 87% hits | shares compounds with NTMT1 inhibitor | AID 602370
# hGST ctr = counter-screen for Sfp PPTase inhibitors: hGST A1-1 inhibition; shares compounds with NTMT1 inhibitor; Potency, µM (titrated, usually from 114 µM), for inactives: at the top dose activity change, negative = inhibition, hits mostly inhibitors; 55 tested, under 10 active; hGST A1-1 enzyme activity counter-screen, qHTS
# HSD17B4 inh = counter-screen for HPGD inhibitors: human HSD17B4 inhibition. shares compounds with NTMT1 inhibitor. purified HSD17B4, estradiol/NAD+, NADH fluorescence. Potency, µM (doses to about 57.1 µM), without a hit: at the highest dose activity change, negative = inhibition, hits mostly inhibitors. 230 compounds, 10% hits. AID 743187
# ALDH1A1 counter = inhibits human ALDH1A1, off-target for HPGD inhibitors | shares compounds with NTMT1 inhibitor | recombinant ALDH1A1, NADH fluorescence, propionaldehyde/NAD+ | Potency, µM (titrated, usually from 57.1 µM), without a hit: top-dose activity change, negative = inhibition, most hits filed as inhibitors | 230 compounds, 93% hits
# Target sequence (P00352 whole entry, looked up): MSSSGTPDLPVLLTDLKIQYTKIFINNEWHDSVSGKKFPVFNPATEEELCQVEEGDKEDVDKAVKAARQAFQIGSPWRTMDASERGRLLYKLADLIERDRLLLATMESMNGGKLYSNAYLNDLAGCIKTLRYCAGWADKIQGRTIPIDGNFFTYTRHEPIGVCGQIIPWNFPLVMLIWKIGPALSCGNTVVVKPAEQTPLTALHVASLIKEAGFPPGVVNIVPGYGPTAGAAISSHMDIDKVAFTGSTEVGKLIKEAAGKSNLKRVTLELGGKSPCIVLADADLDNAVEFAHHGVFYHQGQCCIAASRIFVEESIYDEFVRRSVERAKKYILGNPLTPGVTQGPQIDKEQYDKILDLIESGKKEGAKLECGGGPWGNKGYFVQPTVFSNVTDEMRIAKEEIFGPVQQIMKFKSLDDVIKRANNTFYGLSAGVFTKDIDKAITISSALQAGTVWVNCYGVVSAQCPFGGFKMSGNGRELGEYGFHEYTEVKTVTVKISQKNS
# NNMT counter = human NNMT inhibition, NTMT1 counter-screen; shares compounds with NTMT1 inhibitor; NNMT MTase-Glo luminescence, SAH detection; Potency, µM (series often up to 57.1 µM), without a hit: at the highest dose activity, negative = inhibition, hits mostly inhibitors; 120 compounds, 10% hits
# Numbers without * were called inactive; i = inactive; ? = inconclusive; nt = no result given; [ ] = remark or other dose. Shown is part of a subset that was picked to be rich in hits. Unless noted, calls come from the whole dose curve; as a rule, active = well fitted curve in the direction sought with a large enough effect; inconclusive = small, poorly fitted or top-dose-only effect, or another doubt; inactive = no such curve, though single readings can be large; an effect the other way counts as inactive or inconclusive.
SMILES,NTMT1 inhibitor,HTT prom inh,HTT-AS act,others
CC1CC(C(O)C(C)(C)O)OC2CC3(C)C4(C)CCC5C(C)(C)C(=O)CCC5(C)C4CCC3(O)C12O (stereo not given),5%[29.8 µM],nt,nt,
Cc1cc(N[S+](=O)([O-])c2ccc(NC(=O)Cc3ccccc3Cl)cc2)no1,14%,nt,nt,
CCNC(=O)c1ccc(-c2ccc3ncnc(NCc4ccc(C)o4)c3c2)o1,?,nt,nt,CLK4 inh-1=0.52µM*;CLK4 inh-2=1.4*;DYRK1A inh=6.3µM*;CLK2 inh=4.2µM*;CLK3 RBC=i;DYRK1B RBC=6.7µM*;CLK1 RBC=5.4µM*
O=S(=O)(Nc1nccs1)c1ccc(Nc2nc(-c3ccccc3)cs2)cc1,3%[57.5 µM],nt,nt,
Cc1cc(C)nc(NC(=S)N2CCN(c3ccc([N+](=O)[O-])cc3Cl)CC2)c1,28µM*,nt,nt,Sfp qHTS opt=1.5µM*;Bsub HM489 growth=-17%;Sfp PPTase gel=2µM*;Sfp inh gel=1.5µM*;Sfp SAR2=0.81µM*;hGST ctr=0%;HSD17B4 inh=19µM*;ALDH1A1 counter=0.68µM*
CC1(C)CCCC2(C)C1CC=C1C(=O)OC(O)C12O (stereo not given),-29%[57.5 µM],nt,nt,
COc1cccc(C(=O)c2c(N)c(-c3nc(-c4ccccc4)cs3)c3ccccn23)c1,6%,-1%,3%,
Cc1onc(-c2ccccc2)c1C(=O)N1CCN(c2ccc([N+](=O)[O-])cc2Cl)CC1,1%[57.5 µM],nt,nt,
Cc1cc(C)nc(NC(=S)N2CCN(c3ccc(Cl)c(Cl)c3Cl)CC2)c1,?,nt,nt,Sfp qHTS opt=2.4µM*;Bsub HM489 growth=7.4µM*;Sfp PPTase gel=?;Sfp SAR2=0.73µM*;HSD17B4 inh=-23%;ALDH1A1 counter=19µM*
NC[C@@H](O)c1ccc(O)c(O)c1,-16%,nt,nt,
O=C(Nc1cc(Cl)cc(Cl)c1)c1ccc(F)c(S(=O)(=O)NCc2ccccc2Cl)c1,13%,?,-32%,
CC1=C[C@@H]2[C@H]3[C@@H]4O[C@@](C)(CC[C@H]4O)[C@H]3CC(=O)[C@]23C(=O)N[C@@H](CC(C)C)[C@@H]3[C@@H]1C,13%[29.8 µM],nt,nt,
COC(=O)C[C@H]1C(C)(C)[C@H](OC(=O)C(C)C)C2CC3=C4CC(=O)O[C@@H](c5ccoc5)[C@]4(C)CCC3[C@@]1(C)C2=O (stereo not given in full),-12%[29.8 µM],nt,nt,
Cc1cc(C)nc(NC(=S)N2CCN(c3ccc4ncccc4c3[N+](=O)[O-])CC2)c1,?,nt,nt,Sfp qHTS opt=5.9µM*;Bsub HM489 growth=-21%;Sfp PPTase gel=-59%;Sfp SAR2=2.9µM*;HSD17B4 inh=-16%;ALDH1A1 counter=19µM*
CC1(C)CC[C@]23CO[C@@]4(CCC5[C@@]6(C)CC[C@H](O[C@@H]7OC[C@H](O[C@@H]8O[C@H](CO)[C@@H](O)[C@H](O)[C@H]8O)[C@H](O)[C@H]7O[C@@H]7O[C@H](CO)[C@@H](O[C@@H]8O[C@H](CO)[C@@H](O)[C@H](O)[C@H]8O)[C@H](O)[C@H]7O)[C@@](C)(CO)C6CC[C@@]5(C)[C@]4(C)C[C@H]2OC2OCC(O)C(O)C2O)C3C1 (stereo not given in full),5%[6.45 µM],nt,nt,
O=Cc1ccc(-c2ccc3ncnc(NCc4cccs4)c3c2)o1,?,nt,nt,CLK4 inh-1=26µM*
CN(C)C(=O)Nc1cc(-c2ccccc2)ccc1N(C)C,-3%[57.5 µM],nt,nt,NNMT counter=-8%
COc1ccc(C(OC2OC(CO)C(O)C(O)C2O)C(C)O)cc1 (stereo not given),16%[29.8 µM],nt,nt,
CC(=O)Nc1cc2c(s1)CNCC2,6%,nt,nt,
C[C@@H](O)c1ccc(-c2ccc3ncnc(NCc4cccs4)c3c2)o1,-10%[57.5 µM],nt,nt,CLK4 inh-1=1.5µM*
COC(=O)c1scc(-c2ccc(C)cc2)c1S(=O)(=O)Nc1c(C)cc(C)cc1C,-2%,-7%,-15%,
Cc1onc(-c2c(Cl)cccc2Cl)c1CC(=O)NCc1ccc(OCC(F)(F)F)nc1,7%[57.5 µM],nt,nt,
Cc1ccc(-n2cnc3cc(C(=O)N4CCCCC4)ccc32)cc1,2%,nt,nt,
COc1cc(C(=O)Nc2cc(C)ccc2OCc2cc(=O)n3cc(C)sc3n2)cc(OC)c1OC,3%,-8%,-13%,
NC(=O)/C(=C/n1cnc(-c2cc(C(F)(F)F)cc(C(F)(F)F)c2)n1)c1cncnc1,-4%,nt,nt,
